The supplement of paper PMC11732987, “Enantioselective OTUD7B fragment discovery through chemoproteomics screening and high-throughput optimisation” (Communications Chemistry, 2025)
Values without a mark were called inactive.

Tests used:
Test in all cases: log2 ratio of Biotin-Ahx-Ub-VS probe labelling (fragment/DMSO); higher = less target engagement (more negative = stronger competition), active = hit call of the paper (q ≤ 0.05, log2 ratio ≤ -1)
Details in all cases: compound concentration: 200 uM; treatment time: 3 h
OTUD6B = target: T1, OTUD6B (UniProt Q8N6M0)
T1 sequence (whole entry): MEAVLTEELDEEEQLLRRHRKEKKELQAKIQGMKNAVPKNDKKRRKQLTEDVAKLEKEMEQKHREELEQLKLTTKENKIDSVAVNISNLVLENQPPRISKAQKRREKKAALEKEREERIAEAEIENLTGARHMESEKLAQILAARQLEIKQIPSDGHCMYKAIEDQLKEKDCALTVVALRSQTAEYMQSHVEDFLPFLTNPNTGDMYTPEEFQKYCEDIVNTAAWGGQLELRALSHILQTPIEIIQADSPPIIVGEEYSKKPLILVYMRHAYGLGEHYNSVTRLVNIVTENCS
Method in brief: (§1)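 HEK293T lysate (495 µg per sample, in Tris/CHAPS/IGEPAL buffer with protease inhibitors) was treated in triplicate with fragment at 200 µM or with DMSO for 3 h. It was then treated with Biotin-Ahx-Ub-VS (0.5 µM final) for 1 h. Labelled DUBs were NeutrAvidin-enriched, digested with LysC and trypsin, and run by diaPASEF LC-MS/MS. Spectronaut label-free quantities were global-median-normalised. Values are average log2 ratios fragment/DMSO by unpaired t-test, using proteins with ≥2 unique peptides.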

OTUD7B = target: T2, OTUD7B (UniProt Q6GQQ9)
T2 sequence (whole entry): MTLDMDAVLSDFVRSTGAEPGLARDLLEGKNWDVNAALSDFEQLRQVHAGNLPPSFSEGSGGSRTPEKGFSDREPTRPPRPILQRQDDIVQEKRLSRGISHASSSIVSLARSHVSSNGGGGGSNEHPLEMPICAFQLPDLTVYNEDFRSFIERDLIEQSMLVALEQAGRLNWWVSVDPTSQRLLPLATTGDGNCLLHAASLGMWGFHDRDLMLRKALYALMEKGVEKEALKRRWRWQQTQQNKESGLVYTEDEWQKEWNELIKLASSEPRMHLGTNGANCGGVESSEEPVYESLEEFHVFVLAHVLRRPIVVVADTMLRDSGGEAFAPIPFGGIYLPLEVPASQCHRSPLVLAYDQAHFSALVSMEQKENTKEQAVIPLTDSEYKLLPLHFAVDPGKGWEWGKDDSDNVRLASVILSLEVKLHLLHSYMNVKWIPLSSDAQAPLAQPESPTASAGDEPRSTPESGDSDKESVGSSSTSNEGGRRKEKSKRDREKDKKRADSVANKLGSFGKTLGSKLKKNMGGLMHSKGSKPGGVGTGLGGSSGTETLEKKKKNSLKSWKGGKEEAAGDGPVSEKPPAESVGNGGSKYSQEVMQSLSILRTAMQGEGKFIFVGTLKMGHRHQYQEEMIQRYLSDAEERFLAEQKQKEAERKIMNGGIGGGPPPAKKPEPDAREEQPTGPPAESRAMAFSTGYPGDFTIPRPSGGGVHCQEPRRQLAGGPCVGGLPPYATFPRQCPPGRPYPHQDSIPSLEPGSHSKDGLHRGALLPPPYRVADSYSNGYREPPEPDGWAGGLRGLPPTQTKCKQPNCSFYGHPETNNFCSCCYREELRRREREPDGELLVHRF
Method in brief: as §1

PRPF8 = PRPF8 (UniProt Q6P2Q9)
Method in brief: as §1

PSMD7 = target: T3, PSMD7 (UniProt P51665)
T3 sequence (whole entry): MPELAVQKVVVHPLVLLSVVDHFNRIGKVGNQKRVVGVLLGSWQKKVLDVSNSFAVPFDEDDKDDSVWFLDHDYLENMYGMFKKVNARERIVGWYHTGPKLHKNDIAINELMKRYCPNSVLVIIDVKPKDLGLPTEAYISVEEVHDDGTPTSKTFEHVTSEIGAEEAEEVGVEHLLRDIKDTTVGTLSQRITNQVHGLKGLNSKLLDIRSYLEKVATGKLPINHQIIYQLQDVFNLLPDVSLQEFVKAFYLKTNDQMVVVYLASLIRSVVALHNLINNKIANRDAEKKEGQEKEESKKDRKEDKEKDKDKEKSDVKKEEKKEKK
Method in brief: as §1

UCHL1 = UCHL1 (UniProt P09936)
Method in brief: as §1

UCHL3 = target: T4, UCHL3 (UniProt P15374)
T4 sequence (whole entry): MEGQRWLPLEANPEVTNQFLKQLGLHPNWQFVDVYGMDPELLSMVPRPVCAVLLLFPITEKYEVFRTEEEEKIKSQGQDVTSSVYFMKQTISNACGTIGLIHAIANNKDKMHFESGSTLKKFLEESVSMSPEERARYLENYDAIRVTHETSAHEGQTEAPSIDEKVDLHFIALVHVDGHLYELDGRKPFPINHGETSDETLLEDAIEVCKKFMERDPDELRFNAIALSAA
Method in brief: as §1

UCHL5 = target: T5, UCHL5 (UniProt Q9Y5K5)
T5 sequence (whole entry): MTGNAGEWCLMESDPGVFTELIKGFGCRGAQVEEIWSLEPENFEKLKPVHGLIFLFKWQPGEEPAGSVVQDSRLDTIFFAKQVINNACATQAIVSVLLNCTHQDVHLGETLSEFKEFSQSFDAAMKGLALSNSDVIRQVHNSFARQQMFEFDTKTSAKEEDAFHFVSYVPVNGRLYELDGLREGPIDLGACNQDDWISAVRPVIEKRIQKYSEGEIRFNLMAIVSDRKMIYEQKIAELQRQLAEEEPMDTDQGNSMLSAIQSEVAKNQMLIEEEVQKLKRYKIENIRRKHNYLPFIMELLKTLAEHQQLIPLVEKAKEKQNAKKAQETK
Method in brief: as §1

USP10 = USP10 (UniProt Q14694)
Method in brief: as §1

USP15 = target: T6, USP15 (UniProt Q9Y4E8)
T6 sequence (whole entry): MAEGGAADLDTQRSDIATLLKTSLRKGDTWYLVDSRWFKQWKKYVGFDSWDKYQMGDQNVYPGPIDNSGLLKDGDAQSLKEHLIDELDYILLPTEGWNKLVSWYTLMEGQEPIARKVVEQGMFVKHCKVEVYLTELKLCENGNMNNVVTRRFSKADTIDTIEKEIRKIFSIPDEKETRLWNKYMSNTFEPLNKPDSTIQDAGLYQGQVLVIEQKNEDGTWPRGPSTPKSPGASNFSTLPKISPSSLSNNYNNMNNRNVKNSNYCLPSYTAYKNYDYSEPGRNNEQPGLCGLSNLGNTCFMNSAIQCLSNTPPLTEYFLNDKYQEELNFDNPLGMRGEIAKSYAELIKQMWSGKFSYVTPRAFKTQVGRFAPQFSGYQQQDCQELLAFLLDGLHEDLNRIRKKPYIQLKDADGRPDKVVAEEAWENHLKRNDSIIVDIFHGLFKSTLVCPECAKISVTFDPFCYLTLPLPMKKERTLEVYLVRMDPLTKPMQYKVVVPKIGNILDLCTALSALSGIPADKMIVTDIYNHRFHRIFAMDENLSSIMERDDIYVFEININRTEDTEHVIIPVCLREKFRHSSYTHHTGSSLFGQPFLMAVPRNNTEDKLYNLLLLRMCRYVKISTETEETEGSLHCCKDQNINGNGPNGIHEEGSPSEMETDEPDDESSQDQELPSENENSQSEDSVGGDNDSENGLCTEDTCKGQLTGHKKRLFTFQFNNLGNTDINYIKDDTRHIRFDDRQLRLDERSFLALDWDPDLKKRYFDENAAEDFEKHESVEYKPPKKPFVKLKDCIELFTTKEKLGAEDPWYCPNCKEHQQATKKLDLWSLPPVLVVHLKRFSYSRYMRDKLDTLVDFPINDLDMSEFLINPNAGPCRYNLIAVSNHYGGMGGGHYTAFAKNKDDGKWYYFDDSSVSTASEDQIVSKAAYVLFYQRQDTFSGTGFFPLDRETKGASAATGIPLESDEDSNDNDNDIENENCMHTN
Method in brief: as §1

USP16 = USP16 (UniProt Q9Y5T5)
Method in brief: as §1

Sequence of USP16 (Q9Y5T5 whole entry, looked up): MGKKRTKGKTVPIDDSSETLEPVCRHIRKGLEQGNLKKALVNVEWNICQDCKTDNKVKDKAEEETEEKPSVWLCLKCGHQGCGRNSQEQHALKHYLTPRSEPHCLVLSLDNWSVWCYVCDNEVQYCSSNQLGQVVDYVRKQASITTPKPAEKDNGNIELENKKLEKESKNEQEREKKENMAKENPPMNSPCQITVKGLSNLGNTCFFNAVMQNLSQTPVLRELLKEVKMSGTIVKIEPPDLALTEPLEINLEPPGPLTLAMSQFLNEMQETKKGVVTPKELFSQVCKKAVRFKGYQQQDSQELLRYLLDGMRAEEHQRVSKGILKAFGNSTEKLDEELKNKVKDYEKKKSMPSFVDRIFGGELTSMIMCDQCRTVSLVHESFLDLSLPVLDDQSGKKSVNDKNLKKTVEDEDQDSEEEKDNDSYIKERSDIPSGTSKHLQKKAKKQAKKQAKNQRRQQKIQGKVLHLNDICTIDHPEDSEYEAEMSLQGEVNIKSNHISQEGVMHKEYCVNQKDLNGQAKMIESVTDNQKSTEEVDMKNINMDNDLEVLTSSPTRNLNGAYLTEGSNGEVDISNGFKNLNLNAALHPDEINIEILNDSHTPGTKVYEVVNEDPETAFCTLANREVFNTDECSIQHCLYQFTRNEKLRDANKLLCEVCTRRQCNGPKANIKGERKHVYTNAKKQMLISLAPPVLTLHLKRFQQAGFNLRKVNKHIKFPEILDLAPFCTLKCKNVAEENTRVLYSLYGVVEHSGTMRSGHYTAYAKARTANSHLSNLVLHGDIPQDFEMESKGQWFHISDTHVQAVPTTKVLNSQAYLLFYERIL
Sequence of UCHL1 (P09936 whole entry, looked up): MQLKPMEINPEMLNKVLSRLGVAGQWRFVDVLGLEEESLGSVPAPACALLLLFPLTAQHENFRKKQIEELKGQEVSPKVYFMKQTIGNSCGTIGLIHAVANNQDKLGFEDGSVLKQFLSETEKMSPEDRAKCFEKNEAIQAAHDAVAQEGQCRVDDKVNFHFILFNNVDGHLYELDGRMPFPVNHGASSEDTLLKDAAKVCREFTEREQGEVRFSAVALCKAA
Sequence of USP10 (Q14694 whole entry): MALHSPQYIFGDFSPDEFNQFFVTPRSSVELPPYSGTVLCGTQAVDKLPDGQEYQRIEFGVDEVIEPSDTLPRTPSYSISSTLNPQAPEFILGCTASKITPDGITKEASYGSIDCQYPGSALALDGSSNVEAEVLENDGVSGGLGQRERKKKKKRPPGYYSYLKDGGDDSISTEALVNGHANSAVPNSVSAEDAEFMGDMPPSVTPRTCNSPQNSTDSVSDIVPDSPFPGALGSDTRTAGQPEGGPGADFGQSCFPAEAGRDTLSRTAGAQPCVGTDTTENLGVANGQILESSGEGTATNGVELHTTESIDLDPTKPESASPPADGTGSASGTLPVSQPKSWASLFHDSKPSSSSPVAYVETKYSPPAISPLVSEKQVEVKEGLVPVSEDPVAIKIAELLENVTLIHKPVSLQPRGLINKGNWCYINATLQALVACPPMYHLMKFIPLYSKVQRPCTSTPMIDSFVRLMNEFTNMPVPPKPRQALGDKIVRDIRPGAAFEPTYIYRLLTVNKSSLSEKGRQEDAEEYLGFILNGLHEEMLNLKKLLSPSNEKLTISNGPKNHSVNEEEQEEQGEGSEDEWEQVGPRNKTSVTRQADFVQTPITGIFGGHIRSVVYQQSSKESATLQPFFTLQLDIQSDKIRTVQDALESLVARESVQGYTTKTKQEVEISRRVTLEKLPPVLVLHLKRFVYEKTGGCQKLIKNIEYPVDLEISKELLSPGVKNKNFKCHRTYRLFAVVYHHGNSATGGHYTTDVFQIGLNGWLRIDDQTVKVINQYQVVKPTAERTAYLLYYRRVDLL

O=C(CCl)NC1(c2ccc3c(c2)OCCO3)CCCC1
log2 ratio of Biotin-Ahx-Ub-VS probe labelling (OTUD6B): -0.0936
log2 ratio of Biotin-Ahx-Ub-VS probe labelling (OTUD7B): -0.638
log2 ratio of Biotin-Ahx-Ub-VS probe labelling (PRPF8): -0.154
log2 ratio of Biotin-Ahx-Ub-VS probe labelling (PSMD7): -0.208
log2 ratio of Biotin-Ahx-Ub-VS probe labelling (UCHL1): -1.32 (active)
log2 ratio of Biotin-Ahx-Ub-VS probe labelling (UCHL3): -0.106
log2 ratio of Biotin-Ahx-Ub-VS probe labelling (UCHL5): -0.537
log2 ratio of Biotin-Ahx-Ub-VS probe labelling (USP10): -0.203
log2 ratio of Biotin-Ahx-Ub-VS probe labelling (USP15): -0.213
log2 ratio of Biotin-Ahx-Ub-VS probe labelling (USP16): -0.316
